Only some compounds are listed: those with a hit (about 4.1% of all), similar ones and a draw of the others.
hcDAF12 agonist – activates DAF-12 receptor from parasite H. contortus | actives 1.4% (n = 370,000) | activation, % at 6.8 µM | HEK293 hcDAF-12 lit1-tk-luc reporter, luminescence; 0% DMSO, 100% Δ7-dafachronic acid;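 active = activation above the mean of all tested compounds plus 3 SD, cut at about 5.5% in these data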
DAX1 inh-1 – inhibitors of DAX1 repression of SF-1 activated StAR promoter. actives 1.1% (n = 370,000). HEK293T StAR-luciferase reporter, SF-1/DAX-1 repression relief. inhibition, % at 6.8 µM;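 active = inhibition above the mean over all tested compounds plus 3 SD, cut at about 3.6% in these data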;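 also: higher inhibition means more luminescence from relief of DAX-1 repression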
DAX1 inh-2 – inhibitors of human orphan nuclear receptor DAX1 (NR0B1); P51843; HEK293 Gal4-DAX1 luciferase reporter, luminescence; inhibition, % at 6.75 µM; actives 0.99% (n = 340,000); AID 504766;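 active = inhibition above the mean over all tested compounds plus 3 SD, cut at about 4.2% in these data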;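 also: inhibition shows as a rise in luminescence from relieved DAX1 repression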
Target sequence (P51843 207-470 limits assumed): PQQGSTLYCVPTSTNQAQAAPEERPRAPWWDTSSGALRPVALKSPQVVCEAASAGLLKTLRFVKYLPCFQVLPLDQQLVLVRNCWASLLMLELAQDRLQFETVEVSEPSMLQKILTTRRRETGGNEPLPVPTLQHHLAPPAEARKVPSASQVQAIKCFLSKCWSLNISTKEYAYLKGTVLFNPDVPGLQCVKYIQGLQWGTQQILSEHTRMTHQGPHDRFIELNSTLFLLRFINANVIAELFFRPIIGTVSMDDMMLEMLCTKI
hgDAF-12 ag – activates the H. glycines DAF-12 receptor ligand-binding domain; actives 1.8% (n = 370,000); HEK293 GAL4-hgDAF12 UAS-luciferase reporter, agonist luminescence; normalized to butyrate control; activation, % at 6.8 µM;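 active = activation above a cutoff set at the mean of all screened compounds plus 3 SD, cut at about 10% in these data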
ssDAF-12 act – activators of S. stercoralis DAF-12 nuclear receptor | activation, % at 6.8 µM | HEK293 ssDAF-12/GRIP1 lit1-tk-luc reporter, luminescence; % of 3 µM dafachronic acid response | actives 1% (n = 370,000);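 active = activation above the mean over all tested compounds plus 3 SD, cut at about 0.9% in these data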
Hits are given with their value; n = inactive; x = no result shown.

SMILES	hcDAF12 agonist	DAX1 inh-1	DAX1 inh-2	hgDAF-12 ag	ssDAF-12 act
COc1cc(/C=C2/C(=N)N3N=C(CC(=O)N4CCOCC4)SC3=NC2=O)ccc1OCc1ccc(F)cc1	n	3.8	n	n	n
C/C=C/c1ccc(OCC(=O)Nc2ccc(C(N)=O)cc2)c(OC)c1	n	n	n	n	1.1
Cc1cc(C)cc(NC(=O)O[C@@H]2CC[C@@]34CCCN3C(=O)CCC[C@H]4C2)c1	n	x	x	n	n
Cc1cccc(NC(=O)CSc2nc3sc(C)cc3c(=O)n2C)c1	n	n	n	n	n
CCOC(=O)C1(Cc2cccc(OC)c2)CCCN(C(=O)c2ccc(OC)o2)C1 (stereo not given)	n	4.3	n	n	n
CCN(CC)C(=O)CC[C@@H]1CC[C@]2(CCCN(Cc3cccnc3)C2)O1	n	n	x	n	n
Cc1ccc(CN2CC=CS2(=O)=O)cc1	n	n	x	n	n
N#Cc1cccc(C#N)c1N1CCC(C#N)CC1	n	n	x	11.4	n
O=C1C(c2ccccc2)=NCCN1C(c1ccc(F)cc1)c1nc2ccccc2[nH]1 (stereo not given)	6.1	n	x	n	n
COc1ccc(OC)c(C(=O)N/N=C/c2ccccn2)c1	n	n	4.6	n	n
O=C(COCc1ccccc1)N1CC[C@H]2[C@H](CCCN2Cc2ccccc2)C1	n	n	x	n	n
CCOC(=O)c1c(NC(=O)CSc2nc3cc(Cl)ccc3s2)sc(C(C)=O)c1C	5.8	n	x	n	n
O=C(NCCSc1c[nH]c2ccccc12)c1ccco1	5.9	n	n	n	n
Cc1ccccc1-c1nc2sc3c(c2c(=O)n1N)CCCC3	n	n	4.5	n	n
COc1ccc(NC(=O)c2ccco2)cc1NC(=O)COc1ccccc1	n	n	n	n	n
Cc1cccc(C(=O)N/N=C2/SCC(=O)N2Cc2ccccc2)c1	n	n	n	n	n
N#Cc1ccc(/C=C2\CC3(OC(=O)c4ccc(Cl)cc4)CCCN2C3)cc1 (stereo not given)	n	n	x	n	n
Cc1ccccc1S(=O)(=O)N(C)C[C@@H]1OCc2cn(nn2)CCCC(=O)N([C@@H](C)CO)C[C@H]1C	n	n	x	n	n
CN(CC(=O)Nc1ccc(F)cc1)C(=O)c1ccc2ccccc2n1	6.0	n	n	n	n
COc1ccc(C(=O)NCC2CCN(C(=O)C(=O)c3cc4ccccc4o3)CC2)cc1	n	n	x	n	n
Cc1ccccc1-n1c(Cn2c(=O)sc3ccccc32)nnc1SCC(N)=O	n	n	4.6	n	n
C=CCN1[C@@H](C)COc2cccc(N3CCCC3)c2S1(=O)=O	n	n	x	n	n
O=C(O)Cc1csc(NC(=O)c2ccco2)n1	n	n	n	n	n
CCCCCCn1cc(CN2CC(N3CCN(CCN(C)C)CC3)CS2(=O)=O)nn1 (stereo not given)	n	3.9	x	n	n
O=C(NCCc1ccccn1)c1ccc2c(c1)ncn2C1CCCCC1	n	n	x	n	n
SMILES	hcDAF12 agonist	DAX1 inh-1	DAX1 inh-2	hgDAF-12 ag	ssDAF-12 act
CCC(C(=O)Nc1c(C)cccc1C)n1c(-c2ccc(=O)[nH]c2)nc2ccccc21 (stereo not given)	n	n	x	n	1.5
COC(=O)C1=C(C)N(Cc2ccccc2C(F)(F)F)C(=NCc2ccccc2)NC1CCc1ccccc1 (stereo not given)	n	n	x	n	n
O=C(CSc1nnc(SCc2ccc(Cl)cc2)s1)N/N=C/c1c[nH]c2ccccc12	5.6	n	n	n	n
COCCNc1c(-c2ccc(OC)c(OC)c2)nc2ccc(Cl)cn12	n	n	n	n	n
COCCn1c(=NC(=O)c2ccc(S(=O)(=O)N3CCCc4ccccc43)cc2)sc2cc(S(C)(=O)=O)ccc21	n	n	4.7	n	n
Cc1nnc2sc(-c3ccc(N(C)C)cc3)nn2c1=O	n	n	n	12	n
O=C(O)c1ccc(N=Nc2c(O)[nH]c3ccc(Br)cc23)cc1	n	n	n	11.1	n
CC(C)OCCCNc1ncnc2c1cnn2-c1ccccc1	n	n	n	11.8	n
CC(C)(C)n1ncc2c(=O)n(CC(=O)c3ccc(Cl)cc3)cnc21	n	n	n	12	n
Cc1nnc(NC(=O)c2cc(-c3ccco3)nc3ccccc23)s1	n	n	n	n	n
O=C1CCc2cc(S(=O)(=O)Nc3ccc4c(c3)OCCO4)ccc2N1	n	x	x	n	n
N[C@H]1CC[C@@H]2SC[C@@H](C(=O)O)N2C1=O	n	n	x	n	n
CCCCNC(=O)c1ccc2nc(CC)c(N(CCC(C)C)CCN(C)C)n2c1	n	n	x	n	n
CCCn1c(NC(=O)c2ccccc2)nc(Cc2ccccc2)c1-c1ccc(OC)cc1	n	n	x	n	n
Cc1cc(N2CCCCC2)n2ncc(-c3ccccc3)c2n1	n	n	n	n	n
COc1ccc(C(=O)N(C)C(C)c2nccs2)cc1OC1CCN(C(C)=O)CC1 (stereo not given)	n	n	n	n	n
CCCc1cc(=O)[nH]c(SCc2nc3ccccc3s2)n1	6.0	n	n	n	n
C(=N\n1cnnc1)/c1cccs1	n	n	n	n	n
C/C(=N\NC(N)=S)c1ccc2c(c1)OCCO2	n	n	n	n	n
COc1cccc(N2CCN(CC(=O)NCc3c(F)cccc3F)CC2)c1	n	n	x	n	n
COc1ccc(-c2ccc(S(=O)(=O)N3CCCC3)cc2)cc1	n	n	5.2	n	n
CCCN1C(=O)c2n[nH]c(C)c2C1c1ccc2c(c1)OCO2 (stereo not given)	n	n	x	n	n
CC(CNC(=O)[C@@H](Cc1ccccc1)NC(=O)[C@H]1O[C@@H](n2cnc3c(=O)[nH]c(N)nc32)[C@H](O)[C@@H]1O)c1ccccc1 (stereo not given in full)	n	n	x	n	n
Cn1cccc1C(=O)N1CCN(S(=O)(=O)c2ccc(Br)s2)CC1	n	n	x	n	n
Cc1cc2c(cc1C)NC(=O)CC(c1ccccc1)=N2	n	n	n	12	n
SMILES	hcDAF12 agonist	DAX1 inh-1	DAX1 inh-2	hgDAF-12 ag	ssDAF-12 act
COc1ccc(/C=C(\C#N)C(=O)Nc2ccccn2)cc1	n	n	n	n	n
Cn1ccnc1SCc1cn2cc(Br)ccc2n1	n	n	n	n	1.2
FCCCOc1ccc(-c2ccnc3ncnn23)cc1	n	n	5.2	n	n
O=C(O)c1ccc2c(c1)OCCCO2	n	n	n	n	n
COc1ccc(CCN(Cc2cccs2)S(=O)(=O)c2ccc(C)c(C)c2)cc1OC	n	n	x	n	n
O=C(CSc1ccccc1)NCCc1ccccc1	n	n	5.6	n	n
CC(C)=CC(=O)Nc1c(C)cc(C)cc1Cl	n	n	4.6	n	n
O=C(COc1ccccc1[N+](=O)[O-])Nc1ccc2c(c1)CCC2	n	4.5	n	n	n
Cc1cc(C(=O)COc2cccc([N+](=O)[O-])c2)c(C)n1C1CC1	n	n	n	12.6	n

Compound activity: PubChem, The Scripps Research Institute Molecular Screening Center
